Data as given in PubChem BioAssay AID463173 (ICCB-Longwood Screening Facility, Harvard Medical School, 2010).
The whole screen tested about 52,000 compounds, of which about 4,300 (8.3%) were called active. The sample as a whole holds a higher share of actives than the screen did. Unmarked numbers belong to inactive results. Rule as the data show it: active = survival mostly below about 52% (no sharp cut-off); inactive = mostly above about 56%.

system: DeltatarO mutant; test: growth inhibition of S. aureus wild type versus tarO mutant, primary screen, teichoic acid synthesis inhibitors, RN4220, OD600 (AID 463173); details: OD600, 18 h, hits give low values, screened at 18.75 µg/mL (by protocol)

Row | SMILES | survival
1 | CCc1nn2c(=O)cc(COC(=O)c3ccccc3NC(=O)COc3ccccc3C)nc2s1 | 72%
2 | CCc1cccc(NC(=O)CN(c2ccc(C)c(C)c2)S(=O)(=O)c2ccsc2C(=O)OC)c1 | -5% (active)
3 | COc1cccc(C2CC(=O)Nc3c2ccc(C)c3C)c1OC (stereo not drawn) | 94%
4 | C=CCn1c(O)c(CN2CCOCC2)c(C)c(C#N)c1=O | 89%
5 | Cc1ccc(C)c(Cn2c(=O)n(-c3ccc(Cl)cc3)c(=O)c3c(C)c(C)sc32)c1 | 76%
6 | O=C1CC(c2nc3ccccc3n2CCCCOc2ccccc2)CN1c1ccccc1Cl (stereo not drawn) | 58%
7 | O=CN(Cc1ccco1)C1(C(=O)NC2CCCCC2)CCCCC1 | 76%
8 | CC1C(=O)NN=C1C(=O)N/N=C\c1cccnc1 (stereo not drawn) | 87%
9 | O=C(c1ccc(CS(=O)c2ccccc2Cl)o1)N1CCN(c2ccccc2F)CC1 (stereo not drawn) | 84%
10 | CCOC(=O)C1CCN(c2cc(C)c(C#N)c3nc4ccccc4n23)CC1 | 100%
11 | COc1ccc(CC(=O)Nc2ccc(-c3nc4ccccc4s3)cc2Cl)cc1 | 69%
12 | CCOc1ccccc1N(CC)C(=O)c1cc2ccc3cccnc3c2[nH]1 | 102%
13 | Cc1cccc(NC(=O)c2oc3ccccc3c2NC(=O)c2cc(=O)c3ccccc3o2)c1 | 73%
14 | CCN(c1ccc(Cl)cc1)S(=O)(=O)c1nnc(NC(=O)c2ccco2)s1 | 67%
15 | Cc1ccc(CNS(=O)(=O)c2ccc(-c3cnc(C4CC4)o3)cc2)cc1 | 76%
16 | CCC(=O)Oc1c(Sc2ccc(C)cc2)c(C)nn1-c1ccccc1 | 71%
17 | COC(=O)c1ccccc1NC(=O)Cn1c(=O)n(CCCCC(=O)NCc2ccc3c(c2)OCO3)c(=O)c2ccccc21 | 67%
18 | Cc1ccc(N2CCN(c3nc4c(S(=O)(=O)c5ccc(C)c(C)c5)nnn4c4ccccc34)CC2)c(C)c1 | 82%
19 | COc1ccc2nc(NC(=O)c3ccc(S(=O)(=O)N4CCC(C)CC4)cc3)sc2c1 | 91%
20 | COc1cccc(CNC(=O)c2ccc(-c3nc(CS(=O)(=O)c4ccccc4)c(C)o3)cc2)c1 | 72%
21 | COc1ccc(Nc2oc(/C=C/c3cccc(OC)c3)nc2C#N)cc1 | 100%
22 | O=C(Nc1ccc(F)cc1)c1ccc(CN2CC(=O)N3CCCCC3C2=O)cc1 (stereo not drawn) | -4% (active)
23 | O=C(CSc1nc2ccsc2c(=O)n1Cc1ccccc1F)NCc1ccccc1 | 122%
24 | COc1cccc2cc(-c3nc(-c4ccc(C)cc4)c(C)s3)c(=O)oc12 | 46% (active)

Row | SMILES | survival
25 | CCOC(=O)c1ccc(Nc2nc(C)cc(C)n2)cc1 | 85%
26 | CCN1c2ccccc2-c2nc(SCC(=O)NCc3ccc(Cl)cc3)ncc2S1(=O)=O | 46% (active)
27 | Cc1ccn2c(=O)cc(CSc3nnc(C)s3)nc2c1 | 77%
28 | CCCCN1C(=O)C(O)(CC(=O)c2ccc(C)cc2C)c2cc(Br)ccc21 (stereo not drawn) | 11% (active)
29 | Cc1cccc(Cn2c(SCc3ccc(C(=O)NCc4ccccc4F)cc3)nc3cccnc32)c1 | 98%
30 | COc1ccccc1C(=O)Nc1ccc(S(=O)(=O)Nc2nc(C)cc(C)n2)cc1 | 61%
31 | Cn1c(=O)oc2cc(S(=O)(=O)CCC(=O)NCc3ccccc3)ccc21 | 77%
32 | CCOc1ccccc1CNC(=O)c1nc(-c2ccc(Cl)cc2)n2c1CCCCC2 | 67%
33 | COc1ccc(C2=C(Nc3ccc(C)c(C)c3)c3ccccc3C2=O)cc1 | 93%
34 | CCOCCCn1c(SCC(=O)Nc2cc(C)ccc2C)nc2c(oc3ccccc32)c1=O | 90%
35 | Cc1ccc(NC(=O)CN2C=NS(=O)(=O)c3ccccc32)cc1 | 76%
36 | Cc1ccc(NC(=O)Cn2c(=O)n(Cc3ccc4c(c3)OCO4)c(=O)c3ccc(C(=O)NC4CCCCC4)cc32)c(C)c1 | 100%
37 | CCCCc1c(C)[nH]c2ccccc2c1=O | 83%
38 | COc1ccc(N2CCN(C(=O)Cn3nc(Cc4cccnc4)c4ccccc4c3=O)CC2)cc1 | 108%
39 | CCc1ccc(N(CC(=O)NCC2CCCO2)S(C)(=O)=O)cc1 (stereo not drawn) | 66% (active)
40 | CC(C)CCSc1nnc2n(-c3ccccc3)c(=O)c3c4c(sc3n12)CC(C)CC4 (stereo not drawn) | 70%
41 | O=C(Nc1ccccc1)c1ccncc1 | 97%
42 | Cc1ccc(-c2nc3sccn3c2Nc2ccccc2C)cc1 | 48%
43 | Cc1cc(C)n2nc(-c3ccc(Cl)cc3)nc2n1 | 76%
44 | O=S(=O)(c1ccc(F)cc1)N(Cc1nc(-c2ccccc2)no1)C1CCCCC1 | 45% (active)
45 | C=CCc1ccccc1OCc1nc2ccccc2n1CC | 49%
46 | Cc1ccc(C(C)C)c(OCC(=O)Nc2ccc(C(=O)OC3CCCCC3)cc2)c1 | 33% (active)
47 | Cc1ccc(C)c(CN2C(=O)C(=O)c3ccccc32)c1 | 92%
48 | CCOC(=O)C1CCN(C(=O)c2ccc3c(c2)sc2nc(-c4ccc(C)cc4)cn23)CC1 | 98%

Row | SMILES | survival
49 | CCSc1oc(-c2ccco2)nc1S(=O)(=O)c1ccc(Br)cc1 | 54%
50 | Cc1ccc(NC(=O)CN2CCCN(Cc3ccccc3Cl)S2(=O)=O)c(C)c1 | 17% (active)
51 | NC(=O)c1cc2ccc(O)cc2oc1=O | 74%
52 | COc1ccc(NC(=O)CSc2cc(-c3ccccc3)nc(C)n2)cc1 | 94%
53 | Cc1nn(-c2ccc(F)cc2)c(-n2cccc2)c1C(=O)NCCCN1CCN(c2cccc(Cl)c2)CC1 | 94%
54 | Cc1ccc(CN(Cc2ccco2)C(=O)c2oc3ccc(C)cc3c2C)cc1 | 54%
55 | CC1CCCCN1C(=O)C1COc2ccccc2O1 (stereo not drawn) | 65%
56 | CCOc1ccccc1C(=O)Nc1ccc(S(=O)(=O)Nc2onc(C)c2C)cc1 | 77%
57 | CCc1ccc(-n2nc3cc(C)c(NC(=O)c4ccccc4C)cc3n2)cc1 | 89%
58 | O=C1CCCc2cc(S(=O)(=O)N3CCCC(C(=O)Nc4ccc(F)c(Cl)c4)C3)ccc2N1 (stereo not drawn) | 70%
59 | COc1cccc(CN2C(=O)C3(SCC(=O)N3c3ccc(C(C)C)cc3)c3ccccc32)c1 (stereo not drawn) | 55%
60 | CCOC(=O)c1cc(-c2ccc(OC)c(S(=O)(=O)NC3CCCCC3)c2)on1 | 89%
61 | COc1cc(CSc2ncc(CO)n2Cc2ccc(C)cc2)cc(OC)c1 | 92%
62 | Cc1cccc2sc(N(Cc3cccnc3)C(=O)Cc3ccccc3)nc12 | 81%
63 | CCOc1ccc(NC(=O)CC2C(=O)N(c3ccc(C)cc3)C(=O)N2C2CCCCC2)cc1 (stereo not drawn) | 64%
64 | CCOc1ccc(OCC)c(S(=O)(=O)n2cnc3cc(C)c(C)cc32)c1 | 104%
65 | CCc1ccc(NC(=O)CSc2nc3ccccc3c(=O)n2CCNC(C)=O)cc1 | 87%
66 | CCN1CCN(c2cc(C)c3cc(NC(=O)c4cc(Br)ccc4Cl)ccc3n2)CC1 | 32% (active)
67 | COc1ccc(-c2noc(CNC(=O)c3ccco3)n2)cc1 | 87%
68 | CCC(=O)N1CCc2cc(Br)cc(S(=O)(=O)NCCc3ccc(C)cc3)c21 | 85%
69 | Cc1ccc(C)c(CN2C(=O)CSc3ccc(C(=O)NCc4ccc(F)cc4)cc32)c1 | 46% (active)
70 | Cc1ccc(Cn2c(Cc3ccccc3)nc3ccccc32)cc1 | -1% (active)
71 | CCc1ccc(-n2nnc(-c3nsc(NC(=O)c4ccccc4Cl)n3)c2C)cc1 | 15% (active)
72 | COc1ccc(C2c3c(n(C)c4ccccc34)C(=O)N2CC(=O)Nc2cccc(Cl)c2)cc1 (stereo not drawn) | 80%

Row | SMILES | survival
73 | CC1=C(C(=O)Nc2ccccc2)C(c2ccc[nH]2)n2ncnc2N1 (stereo not drawn) | 20% (active)
74 | O=C(NCc1ccccc1)c1ccc2c(c1)N(Cc1cccc(Cl)c1)C(=O)c1ccccc1S2(=O)=O | 93%
75 | O=C(Nc1sc2c(c1C(=O)NCc1ccco1)CCCC2)c1cc(=O)c2cc(Cl)ccc2o1 | 38% (active)
76 | Cc1ccc(S(=O)(=O)N(CC(=O)NCCSc2ccc(Cl)cc2)c2cccc(Cl)c2)cc1 | 112%
77 | Nc1nc(-c2ccco2)nn1C(=O)c1ccc(Cl)cc1Cl | 91%
78 | CCOc1ccc(CCNC(=O)CN2C(=O)c3cccnc3Oc3ccc(C)cc32)cc1OCC | 67%
79 | CC(C)CCNC(=O)C1CCN(C(=O)c2cc3sccc3n2Cc2ccc(Cl)cc2)CC1 | 40% (active)
80 | Cc1ccccc1NC(=O)c1c(NC(=O)c2ccncc2)sc2c1CCC(C(C)(C)C)C2 (stereo not drawn) | 110%
81 | COCCCNC(=O)Nc1cc(C(=O)NCc2ccc(OC)cc2)ccc1N1CCCC1 | 67%
82 | CCOC(=O)CC(=O)CSc1nc2ccccc2c(=O)n1CCc1ccccc1 | 84%
83 | CCOc1ccccc1C(=O)Nc1ccc(S(=O)(=O)Nc2ncccn2)cc1 | 76%
84 | COc1ccccc1NC(=O)c1oc2ccccc2c1NC(=O)Cc1ccccc1 | 78%
85 | COc1cc(OC)cc(C(=O)N2CCC(c3ccncc3)CC2)c1 | 89%
86 | O=C(Cn1c(=O)c(CNc2ccccc2)cc2cc3c(cc21)OCCO3)Nc1ccccc1Cl | 131%
87 | COc1ccc(CN(C(=O)c2ccco2)c2ccccc2)cc1 | 96%
88 | CCCCN(C)C(=O)C1CCCN(c2ncnc3onc(-c4ccc(F)cc4)c23)C1 (stereo not drawn) | 77%
89 | Cc1ccc(CNc2ccc(-c3nc(-c4cccnc4)no3)cc2[N+](=O)[O-])cc1 | 75%
90 | COc1ccc(Cl)cc1S(=O)(=O)Nc1cccc(-c2ccc(N3CCOCC3)nn2)c1 | 97%
91 | COc1ccc(OC)c(CCNC(=O)C2CCN(c3ncnc4c3nc3n4CCCCC3)CC2)c1 | 80%
92 | COc1ccc(OC)c(NC(=O)COCc2cc(-c3ccco3)on2)c1 | 49%
93 | Cc1ccc(C)c(CN2C(=O)c3ccccc3S(=O)(=O)c3ccc(C(=O)N4CCN(Cc5ccccc5)CC4)cc32)c1 | 59%
